Source: PubChem (National Center for Advancing Translational Sciences (NCATS))
The list is not random: actives were taken first. Their share in the collection is about 8%.
HT1080 IDH1KD tx – kills HT-1080 cells with IDH1 knockdown; HT-1080 IDH1 knockdown viability, ATP luminescence, 48 h; Potency, µM (series often up to 46.1 µM), for inactives: at the highest dose activity, negative = toxicity, actives largely listed as cytotoxic; 360,000 compounds, 2% hits;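 note: 0% = DMSO wells and -100% = cell-free medium wells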
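CellTiter-Glo luminescence after 48 h compound exposure at 37 degrees C of IDH1-knockdown HT-1080 cells in 5% FBS RPMI. %Activity scaled between DMSO wells and cell-free media wells, with curves fitted and assigned curve classes.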
KB-3-1 tox – kills parental KB-3-1 adenocarcinoma cells; KB-3-1 viability, CellTiter-Glo ATP luminescence, 72 h; Potency, µM (doses to about 46.1 µM), usual class: cytotoxic; 400,000 compounds, 1.4% hits; AID 1347075; note: % is set by controls: 0 for no effect and ±100 for the full control effect; nearly all actives have a fitted effect of over 60% in size
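Here the drug-naive KB-3-1 line serves as comparator for MDR sub-line selectivity; cells received compound titrations, 72 h at 37 °C, then CellTiter-Glo readout.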
KB-V1 cytotox – KB-V1 MDR subline cytotoxicity; KB-V1 MDR cells viability, CellTiter-Glo, 72 h; Potency, µM (titrated, usually from 46.1 µM), hits mostly cytotoxic; 400,000 compounds, 3.4% hits; note: % is set by controls: 0 for no effect and ±100 for the full control effect; nearly all actives have a fitted effect of over 60% in size
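Potencies derive from concentration-effect curves fitted to normalized luminescence (CellTiter-Glo) of KB-V1 cells treated for 72 h at 37 degrees C in phenol-red-free DMEM containing 10% FBS.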
MCF10A rereplic – DNA re-replication induction in MCF 10a cells. Potency, µM (highest dose often 46.1 µM), without a hit: at the highest dose activity, positive = re-replication, usual class: activators. AID 624296. 350,000 compounds, 2.9% hits. MCF 10A DNA re-replication, Hoechst nuclear intensity, 48 h; note: % of control where 0% means no effect; nearly all actives have a fitted effect of over 50% in size
SW480 rerep – induces DNA re-replication in SW480 colon adenocarcinoma cells | Potency, µM (titrated, usually from 46.1 µM), for inactives: at the top dose re-replication activation, most hits filed as activators | 340,000 compounds, 1.8% hits | SW480 DNA re-replication, Hoechst DNA content imaging, 48 h; note: % of control where 0% means no effect; nearly all actives have a fitted effect of over 55% in size
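Image-based read-out: total Hoechst fluorescence of nuclei (405 nm excitation, 500-530 nm emission), with hits raising the fraction of high-intensity nuclei. SW480 colon cells incubated 48 hr with compounds at 37 C.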
HT1080-NT tox – kills 2HG-producing HT-1080-NT fibrosarcoma cells; HT-1080-NT fibrosarcoma viability, CellTiter-Glo ATP luminescence, 48 h; Potency, µM (highest dose often 46.1 µM), without a hit: top-dose activity, negative = less viability, hits mostly cytotoxic; 360,000 compounds, 1.6% hits; AID 686970;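 note: NT is the 2HG producing partner of a matched IDH1 knockdown line; 0% = DMSO-treated cells and -100% = media-only wells without cells; nearly all actives have a fitted effect of over 55% in size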
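750 cells/well, RPMI + 5% FBS; 2 h settle, compound pin-transfer, 48 h at 37 degrees C. CellTiter-Glo 10 min RT, luminescence. Normalized to DMSO and media-only wells.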
The depositor's hits bear a star; i = inactive; u = inconclusive; x = no result shown; [ ] = dose if it differs, or a comment. Calls come from the whole dose curve; as a rule, active = well fitted curve in the direction sought with a large enough effect; inconclusive = small, poorly fitted or top-dose-only effect, or another doubt; inactive = no such curve, though single readings can be large; an effect the other way counts as inactive or inconclusive. Potency is the fitted concentration of half-maximal effect.

SMILES	HT1080 IDH1KD tx	KB-3-1 tox	KB-V1 cytotox	MCF10A rereplic	SW480 rerep	HT1080-NT tox
CCn1c(=O)c2cc(C(=O)N(CC(C)C)CC(C)C)sc2c2ccccc21	x	i	u	x	x	x
COc1ccc(S(=O)(=O)N2CCN(C(=O)c3c(C)nn(-c4ccccc4)c3Cl)CC2)cc1	-6.7%	i	u	u	19.6%	-5.4%
O=C(O)CCCN1C(=O)C2C3CCC(C3)C2C1=O (stereo not given)	1.7%	i	u	x	x	1.2%
COc1ccc2oc(C(=O)OCC(=O)NC3CCCCC3)c(C)c2c1	-0.6%	i	i	1.8%	-6.1%	-2.3%
O=C(N/N=C\c1ccc([N+](=O)[O-])o1)c1cncc(Br)c1	16.4µM*	u	u	u	26.3%	20.6µM*
CSc1nc(-c2ccccc2)nc2c1COC(C)(C)C2	-18.9%	i	i	u	5.1%[9.22 µM]	-19.5%
Cc1cc(C)c(S(=O)(=O)N2CCN(C(=O)c3c(C)nn(-c4ccccc4)c3Cl)CC2)c(C)c1	-0.8%	u	5.17µM*	28.6%	8.5%	-5.1%
CC(C)NC(=O)NC(=O)COC(=O)c1c2c(nc3ccccc13)CCC2	25.9µM*	i	20.6µM*	23.1µM*	0.0%	u
CCCCNC(=S)NNC(=O)c1csc(C(C)C)c1	-6.4%	i	23.1µM*	-0.2%	-3.0%	-20.2%
O=C(CSCCc1ccccn1)Nc1ccc(Br)cn1	6.1%	i	20.6µM*	12.7%	-12.1%	4.6%
O=C(CCn1cnc2onc(-c3ccc(F)cc3)c2c1=O)N1CCN(c2ccccc2F)CC1	x	i	i	x	x	x
N#Cc1c(NC2CCCCC2)nc(-c2ccco2)c2c1CCCC2	6.1%	u	i	16.4µM*	13µM*	14.6%
CCCCn1c(=O)c2oc3ccccc3c2n(CC(=O)Nc2cc(C)ccc2C)c1=O	x	i	i	x	x	x
O=C(CCl)N1CCN(S(=O)(=O)c2ccc3c(c2)OCCCO3)CC1	u	u	i	4.11µM*	u	-8.6%[9.24 µM]
CCOC(=O)COc1cc(N)c(Cl)cc1Cl	-3.9%	i	i	6.51µM*	-2.1%	-5.7%
O=Cc1ccc(-c2c(-c3ccccc3)oc3c2C(OCCCCO)CCC3)o1 (stereo not given)	u	i	i	x	x	u
NC(=O)N/N=C/c1cn(-c2ccccc2)nc1-c1cccnc1	-19.8%	i	i	-0.4%	-11.2%	-11.0%
Nc1ncnc2nn(C3OC(CO)C(O)C3O)nc12 (stereo not given)	13µM*	i	u	x	x	u
Cc1c(Cl)ccc2c1NC(=O)[C@]21N[C@@H](Cc2ccccc2)[C@H]2C(=O)N(c3ccc(F)cc3)C(=O)[C@H]21	u	u	9.2µM*	2.9%	13.2%	-22.2%
CC(=O)c1c(C)[nH]c(C(=O)Nc2ccc(Cl)cc2)c1C	-26.6%	i	i	13.7%	-1.7%	-1.8%
Cc1cc(C)cc(N2C(=O)CS(=O)(=O)C23C(=O)N(Cc2ccccc2)c2ccccc23)c1 (stereo not given)	x	i	u	x	x	x
CC1=NN(C(=O)CSCc2ccccc2)C(O)(c2ccc(Cl)cc2)C1 (stereo not given)	-1.7%	i	i	u	-5.5%	-6.7%
CCOc1ccc(-c2nc3c(c(CC)nn3-c3ccccc3)c3cc(OC)c(OC)cc23)cc1	x	i	i	x	x	x
Oc1cc(NCc2cccnc2)ccc1-c1nc2ccccc2o1	u	u	u	20.6µM*	u	-19.1%
